NPC1 prom act: activators of NPC1 promoter; Potency, µM (titrated, usually from 9.22 µM), inactives show top-dose activation, hits mostly activators; Huh7 NPC1 promoter luciferase reporter, 24 h; AID 485313; 320,000 compounds, 2.4% hits; further: % of control where 0% means no effect; nearly all actives have a fitted effect of over 60% in size
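Stable NPC1-promoter luciferase Huh7 line; cpd (DMSO) 24 h, 37 °C, 5% CO2; Amplite luciferase reagent 10 min RT; luminescence readout. qHTS format.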
Rab9 promoter act: Rab9 promoter activation; 320,000 compounds, 2.8% hits; Potency, µM (titrated, usually from 9.22 µM), for the others: at the highest dose activation, negative = inhibition, hits mostly activators; Huh7 Rab9 promoter-luciferase reporter, luminescence, 24 h; further: % of control where 0% means no effect; nearly all actives have a fitted effect of over 60% in size
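Promoter activation is measured as luciferase luminescence in Huh7 cells stably transfected with a Rab9 promoter–luciferase construct, following 24 h compound exposure at 37 °C and 10 min reagent incubation at ambient temperature.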
FLuc counter: counter-screen for miR-21 project: firefly luciferase inhibitors or activators; Potency, µM (top dose mostly 57.5 µM), without a hit: at the top dose activity change, negative = inhibition, hits mostly inhibitors; purified FLuc, Km substrates, luminescence inhibition; P08659; AID 588342; 360,000 compounds, 6.9% hits;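 further: plate controls were vehicle for no effect and reference inhibitor for full effect; nearly all actives have a fitted effect of over 55% in size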
Target sequence (P08659 whole entry, looked up): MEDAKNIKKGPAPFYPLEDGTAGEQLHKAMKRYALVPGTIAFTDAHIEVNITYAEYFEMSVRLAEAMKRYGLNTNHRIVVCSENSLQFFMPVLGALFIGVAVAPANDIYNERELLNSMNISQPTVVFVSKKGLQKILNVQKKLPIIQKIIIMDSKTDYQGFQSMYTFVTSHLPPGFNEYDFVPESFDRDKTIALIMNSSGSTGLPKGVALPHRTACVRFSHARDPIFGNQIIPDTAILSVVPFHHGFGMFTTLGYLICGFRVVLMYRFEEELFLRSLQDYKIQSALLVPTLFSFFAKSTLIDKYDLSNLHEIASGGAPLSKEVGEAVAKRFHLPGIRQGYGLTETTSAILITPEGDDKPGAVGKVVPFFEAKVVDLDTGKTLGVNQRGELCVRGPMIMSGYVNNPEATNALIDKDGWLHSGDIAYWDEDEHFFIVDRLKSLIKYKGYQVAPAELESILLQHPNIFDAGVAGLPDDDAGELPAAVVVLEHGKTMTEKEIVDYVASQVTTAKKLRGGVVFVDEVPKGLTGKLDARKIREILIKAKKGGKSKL
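Biochemical qHTS of compounds, final roughly 60 µM downward over six points, against 10 nM purified firefly luciferase using Km concentrations of substrates (10 uM D-luciferin, 10 uM ATP) in Tris acetate pH 7.5 buffer; luminescence output.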
Luc counter: Kinase-Glo luciferase inhibition (counter-screen); Q27757; Kinase-Glo luciferase, ATP luminescence, 8 min; Potency, µM (series often up to 38.3 µM), without a hit: at the highest dose activity change, negative = inhibition, usual class: inhibitors; 200,000 compounds, 0.28% hits; AID 1379; further: on the % scale 0 is the no-effect control and ±100 the full control effect; nearly all actives have a fitted effect of over 60% in size
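Luminescence was the read-out, taken after 8-minute incubation at ambient temperature. Luciferase turned over luciferin with 10 uM ATP in imidazole pH 7.2 buffer containing KCl, MgCl2, Tween 20 and BSA.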
ELG1 genotoxic: inducers of genotoxicity in HEK293T ELG1-luciferase cells. 330,000 compounds, 1.3% hits. HEK293T ELG1-luciferase reporter, luminescence, 16 h. Potency, µM (titrated, usually from 46 µM), for inactives: top-dose activity change, positive = activation, actives largely listed as activators; further: % of control where 0% means no effect; nearly all actives have a fitted effect of over 60% in size
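Cells (2,000/well) expressing the ELG1-luciferase fusion are dosed by pin tool and kept 16 hr at 37 °C, 5% CO2. Signal comes from ONE-Glo luciferase reagent after 30 min at room temperature.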
SMN2 splice enh: enhancers of SMN2 splice variant expression; HEK293 SMN2-luciferase splicing reporter, luminescence, 30-36 h; Potency, µM (top dose mostly 46.1 µM), for the others: at the top dose activity change, positive = activation, most hits filed as activators; 210,000 compounds, 2.8% hits; AID 1458; further: % of control where 0% means no effect; nearly all actives have a fitted effect of over 55% in size
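HEK293 cells carry an SMN2 minigene-luciferase reporter in which exon 7 inclusion puts luciferase in frame. Cells were seeded at 2000 cells/well, attached for 10-12 hours, then exposed to compounds for 30-36 hours at 37C before ONE-Glo luminescence.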
* marks the source's active call; other numbers are inactive results; ! = not confirmed by another sample; [ ] = another dose, or the depositor's remark. Sampled rows, rich in hits. Any-hit rate of the full collection: about 7.3%. The call rests on the fitted dose curve; in most records, active means well fitted curve in the direction sought with a large enough effect; inconclusive means small, poorly fitted or top-dose-only effect, or another doubt; inactive means no such curve, though single readings can be large; an effect the other way counts as inactive or inconclusive. Potency means the concentration at half of the fitted maximal effect.

Screening COc1cc(Cl)ccc1OCc1cc(C(=O)NCC(C)(C)N2CCOCC2)no1 returned NPC1 prom act 23%, Rab9 promoter act 29%, FLuc counter 15µM* and ELG1 genotoxic 13%.
Screening Cc1ccc(C)c(NC(=O)c2ccccc2O)c1 returned NPC1 prom act 4%, Rab9 promoter act inconclusive, FLuc counter 17µM*, Luc counter -6%, ELG1 genotoxic -12% and SMN2 splice enh -3%.
For O=C(COc1ccccc1)NS(=O)(=O)c1ccc(Cl)cc1 the results were NPC1 prom act 16%, Rab9 promoter act 5%, FLuc counter 17µM* and ELG1 genotoxic 10%.
`CCCCC(=O)c1c(O)c2ccccc2oc1=O` gave NPC1 prom act 1%, Rab9 promoter act -1%, FLuc counter inconclusive, Luc counter -3%, ELG1 genotoxic -9% and SMN2 splice enh -12%.
For COc1cccc(C(=O)OCC(=O)N2CCc3ccccc32)c1OC the results were NPC1 prom act 20%, Rab9 promoter act 27%, FLuc counter 11µM* and ELG1 genotoxic inconclusive.
`CC(OC(=O)c1cc(O)c2ccccc2c1O)C(=O)Nc1ccc(C(N)=O)cc1` (configuration not stated) gave NPC1 prom act 10%, Rab9 promoter act 21%, FLuc counter 8.5µM* and ELG1 genotoxic 10%.
Screening CCOC(=O)c1cc(-c2ccccc2)sc1N returned NPC1 prom act 29%, Rab9 promoter act inconclusive, FLuc counter 21µM*, Luc counter 0%, ELG1 genotoxic 15% and SMN2 splice enh inconclusive.
Screening COc1ccc2nc(SCC(N)=O)[nH]c2c1 returned NPC1 prom act 1%, Rab9 promoter act -4%, FLuc counter -6%, Luc counter 2%, ELG1 genotoxic 1% and SMN2 splice enh 18%.
Cc1cccc(N2NC(=O)/C(=C/c3ccc(-c4ccc(Cl)c(C(=O)O)c4)o3)C2=O)c1 was read as NPC1 prom act 1%, Rab9 promoter act 1%, FLuc counter 24µM*, Luc counter -5%, ELG1 genotoxic 2% and SMN2 splice enh -26%.
Screening COc1ccc2[nH]c(-c3ccc(C)cc3)cc(=O)c2c1 returned NPC1 prom act inconclusive, Rab9 promoter act 2.5µM*, FLuc counter 1.5µM*, Luc counter -20%, ELG1 genotoxic 2.9µM* and SMN2 splice enh 1.3µM*.
CC(C)OC(=O)[C@@H]1CC[C@H](C)[C@@H](CCCCO)O1 was read as Luc counter 2% and SMN2 splice enh -1%.
`O=C(O)CCC(=O)Nc1ccc(C(=O)OC2CCCCC2)cc1` gave NPC1 prom act -4%, Rab9 promoter act -7%, FLuc counter 13µM*, Luc counter 2%, ELG1 genotoxic 0% and SMN2 splice enh -15%.
CCN(c1ccccc1)S(=O)(=O)c1nnc(NC(=O)c2ccco2)s1 was read as NPC1 prom act 2%, Rab9 promoter act 0%, FLuc counter 0.21µM*! and ELG1 genotoxic -1%.
Screening COc1ccc(Nc2nc(CC(C)=O)ns2)cc1 returned NPC1 prom act inconclusive, Rab9 promoter act 3.2µM*, FLuc counter inconclusive, Luc counter 2%, ELG1 genotoxic inconclusive and SMN2 splice enh 14µM*.
CC(=O)Nc1ccc(Nc2cc(C)nc3c(-c4ccc(Cl)cc4)c(C)nn23)cc1 was read as NPC1 prom act -7%, Rab9 promoter act -6%, FLuc counter 0%, Luc counter 5%, ELG1 genotoxic 0% and SMN2 splice enh -29%.
CCOC(=O)N1CCN(C(=O)CSc2nnc(COc3ccccc3)o2)CC1 was read as NPC1 prom act -1%, Rab9 promoter act 0%, FLuc counter 3%, Luc counter -1%, ELG1 genotoxic 0% and SMN2 splice enh 4µM*.
For CC(=O)c1c(C)[nH]c(C(=O)Nc2ccccn2)c1C the results were NPC1 prom act 1.3µM*, Rab9 promoter act 3.2µM*, FLuc counter 9.5µM* and ELG1 genotoxic 10µM*.
Screening Cc1ccc(NC(=O)Nc2ccc3snnc3c2)cc1C returned FLuc counter 24µM* and SMN2 splice enh 1%.
Cc1nc(Nc2ccc3c(c2)OCCO3)c2oc3ccccc3c2n1 was read as NPC1 prom act 14%, Rab9 promoter act 3%, FLuc counter inconclusive, Luc counter -8%, ELG1 genotoxic -3% and SMN2 splice enh -40%.
`CCOC(=O)C1(C)C=C(Nc2cccc(C(=O)O)c2)C(=O)N1c1cccc(C(=O)O)c1` (configuration not stated) gave FLuc counter inconclusive and SMN2 splice enh 13%.
`CCOc1ccc(N(C)S(=O)(=O)c2c(C(=O)N3CCC(C)CC3)c(C)n(C)c2C)cc1` gave FLuc counter -10%.
Screening COc1ccc(NC(=O)CSc2nc3nc(C)c(Cc4ccccc4)c(C)n3n2)cc1OC returned FLuc counter 4%.
Screening COc1cccc(OCCOc2ccc(/C=C3/SC(=S)NC3=O)cc2)c1 returned NPC1 prom act 2%, Rab9 promoter act 5%, FLuc counter inconclusive and ELG1 genotoxic 1%.
For N#CCCCS(=O)(=O)c1nnnn1-c1ccc(Br)cc1 the results were Luc counter 1% and SMN2 splice enh 7%.
`Cc1nn(-c2ccccc2)c2c1cc1c(=O)[nH]c(=O)nc-1n2-c1cccc(Cl)c1` gave FLuc counter -4% and SMN2 splice enh -22%.
`COC(=O)c1sccc1S(=O)(=O)N(CC(=O)Nc1cc(C)ccc1C)c1ccc(C)c(C)c1` gave FLuc counter 3%.
`CC(=O)N1CCc2cc(Br)cc(S(=O)(=O)N3CCC(C(=O)Nc4cccc(C)c4C)CC3)c21` gave FLuc counter 2% and SMN2 splice enh -6%.
COc1ccc2c(Cl)c(C(=O)N/N=C/c3ccc4c(c3)OCO4)sc2c1 was read as NPC1 prom act 0%, Rab9 promoter act 7%, FLuc counter -10%, Luc counter 1%, ELG1 genotoxic 4% and SMN2 splice enh -2%.
Screening COC(=O)c1cc(NC(=O)/C=C/c2ccc3c(c2)OCO3)cc(C(=O)OC)c1 returned NPC1 prom act -2%, Rab9 promoter act -2%, FLuc counter 0%, Luc counter 2%, ELG1 genotoxic 4% and SMN2 splice enh inconclusive.
